# Results: PMC11024108
# How the values were obtained:
# [1] = biological target: Cytochrome c oxidase assembly factor 7 (UniProt Q96BR5); assay: cross-link between two proteins; affinity purification or IP with mass spectrometry; cross-linking mass spectrometry
# [2] = biological target: Mitochondrial import inner membrane translocase subunit Tim29 (UniProt Q9BSF4); assay: as above
# [3] = biological target: Endoplasmic reticulum membrane protein complex subunit 7 (UniProt Q9NPA0); assay: as above
# [4] = biological target: Thioredoxin-related transmembrane protein 1 (UniProt Q9H3N1); assay: as above
# Thioredoxin-related transmembrane protein 1, sequence (Q9H3N1 whole entry): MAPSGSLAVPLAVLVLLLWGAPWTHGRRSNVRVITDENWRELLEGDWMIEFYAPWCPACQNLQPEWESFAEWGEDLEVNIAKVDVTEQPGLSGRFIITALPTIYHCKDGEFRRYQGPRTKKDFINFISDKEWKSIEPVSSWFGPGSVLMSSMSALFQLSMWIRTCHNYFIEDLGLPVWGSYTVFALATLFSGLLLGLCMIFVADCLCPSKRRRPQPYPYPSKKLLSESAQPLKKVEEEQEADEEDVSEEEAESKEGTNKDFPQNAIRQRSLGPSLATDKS
# [5] = biological target: 10 kDa heat shock protein, mitochondrial (UniProt P61604); assay: cross-link between two proteins; cross-linking mass spectrometry
# 10 kDa heat shock protein, mitochondrial, sequence (P61604 whole entry): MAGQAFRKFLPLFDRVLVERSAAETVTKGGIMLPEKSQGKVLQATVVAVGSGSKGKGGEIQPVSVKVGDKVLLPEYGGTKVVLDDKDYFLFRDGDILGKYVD
# [6] = biological target: Aldehyde dehydrogenase, mitochondrial (UniProt P05091); assay: as above
# [7] = biological target: Malate dehydrogenase, mitochondrial (UniProt P40926); assay: as above
# [8] = biological target: NADH-ubiquinone oxidoreductase 75 kDa subunit, mitochondrial (UniProt P28331); assay: as above
# NADH-ubiquinone oxidoreductase 75 kDa subunit, mitochondrial, sequence (P28331 whole entry): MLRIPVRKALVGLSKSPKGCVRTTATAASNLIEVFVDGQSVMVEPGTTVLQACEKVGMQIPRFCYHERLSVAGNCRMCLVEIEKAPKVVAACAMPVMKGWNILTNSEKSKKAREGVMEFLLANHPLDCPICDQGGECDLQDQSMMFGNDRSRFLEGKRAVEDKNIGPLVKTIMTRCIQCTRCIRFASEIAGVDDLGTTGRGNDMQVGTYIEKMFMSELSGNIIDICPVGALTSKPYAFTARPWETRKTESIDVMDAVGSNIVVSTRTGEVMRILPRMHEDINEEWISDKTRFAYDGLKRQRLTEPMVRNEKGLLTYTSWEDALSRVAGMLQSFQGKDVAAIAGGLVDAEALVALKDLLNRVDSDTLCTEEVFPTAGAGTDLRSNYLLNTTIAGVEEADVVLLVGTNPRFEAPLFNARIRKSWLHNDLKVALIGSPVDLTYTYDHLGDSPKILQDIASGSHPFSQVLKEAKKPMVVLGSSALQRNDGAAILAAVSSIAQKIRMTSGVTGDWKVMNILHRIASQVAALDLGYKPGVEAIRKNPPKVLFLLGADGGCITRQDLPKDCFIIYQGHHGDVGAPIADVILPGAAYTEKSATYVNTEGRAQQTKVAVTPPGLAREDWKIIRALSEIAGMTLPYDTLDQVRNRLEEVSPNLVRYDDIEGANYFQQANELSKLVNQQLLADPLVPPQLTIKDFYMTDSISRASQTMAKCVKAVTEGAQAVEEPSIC
# [9] = biological target: ATP synthase peripheral stalk subunit OSCP, mitochondrial (UniProt P48047); assay: as above
# [10] = biological target: NAD kinase 2, mitochondrial (UniProt Q4G0N4); assay: co-fractionation; co-fractionation; cross-linking mass spectrometry
# [11] = biological target: ATPase family AAA domain-containing protein 3A (UniProt Q9NVI7); assay: cross-link between two proteins; affinity purification or IP with mass spectrometry; cross-linking mass spectrometry
# [12] = biological target: Cytochrome c oxidase assembly factor 4 homolog, mitochondrial (UniProt Q9NYJ1); assay: as above
# Cytochrome c oxidase assembly factor 4 homolog, mitochondrial, sequence (Q9NYJ1 whole entry): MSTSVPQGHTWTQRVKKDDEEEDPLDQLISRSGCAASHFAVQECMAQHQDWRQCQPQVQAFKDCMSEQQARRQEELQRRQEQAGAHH
# [13] = biological target: MICOS complex subunit MIC19 (UniProt Q9NX63); assay: as above
# [14] = biological target: MICOS complex subunit MIC25 (UniProt Q9BRQ6); assay: as above
# MICOS complex subunit MIC25, sequence (Q9BRQ6 whole entry, one chain of several): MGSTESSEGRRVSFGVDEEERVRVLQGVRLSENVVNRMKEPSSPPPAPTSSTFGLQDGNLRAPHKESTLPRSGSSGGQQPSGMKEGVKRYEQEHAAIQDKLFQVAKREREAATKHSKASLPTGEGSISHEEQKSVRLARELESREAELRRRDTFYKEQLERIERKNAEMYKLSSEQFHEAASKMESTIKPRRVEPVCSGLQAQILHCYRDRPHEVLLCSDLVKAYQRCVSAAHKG
# [15] = biological target: Serine/threonine-protein phosphatase PGAM5, mitochondrial (UniProt Q96HS1); assay: as above
# Serine/threonine-protein phosphatase PGAM5, mitochondrial, sequence (Q96HS1 whole entry): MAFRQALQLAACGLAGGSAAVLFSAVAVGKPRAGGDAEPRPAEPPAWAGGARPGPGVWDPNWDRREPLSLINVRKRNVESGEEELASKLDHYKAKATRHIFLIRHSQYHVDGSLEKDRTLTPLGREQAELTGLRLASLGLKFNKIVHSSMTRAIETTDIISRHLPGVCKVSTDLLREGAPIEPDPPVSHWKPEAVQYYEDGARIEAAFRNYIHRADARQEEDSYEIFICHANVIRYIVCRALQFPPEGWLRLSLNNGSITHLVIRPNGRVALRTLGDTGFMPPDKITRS
# [16] = biological target: TIM double twin CX3C motif protein (UniProt Q96C01); assay: as above
# Calnexin = Calnexin (UniProt P27824); assay: as above
# Calnexin, sequence (P27824 whole entry): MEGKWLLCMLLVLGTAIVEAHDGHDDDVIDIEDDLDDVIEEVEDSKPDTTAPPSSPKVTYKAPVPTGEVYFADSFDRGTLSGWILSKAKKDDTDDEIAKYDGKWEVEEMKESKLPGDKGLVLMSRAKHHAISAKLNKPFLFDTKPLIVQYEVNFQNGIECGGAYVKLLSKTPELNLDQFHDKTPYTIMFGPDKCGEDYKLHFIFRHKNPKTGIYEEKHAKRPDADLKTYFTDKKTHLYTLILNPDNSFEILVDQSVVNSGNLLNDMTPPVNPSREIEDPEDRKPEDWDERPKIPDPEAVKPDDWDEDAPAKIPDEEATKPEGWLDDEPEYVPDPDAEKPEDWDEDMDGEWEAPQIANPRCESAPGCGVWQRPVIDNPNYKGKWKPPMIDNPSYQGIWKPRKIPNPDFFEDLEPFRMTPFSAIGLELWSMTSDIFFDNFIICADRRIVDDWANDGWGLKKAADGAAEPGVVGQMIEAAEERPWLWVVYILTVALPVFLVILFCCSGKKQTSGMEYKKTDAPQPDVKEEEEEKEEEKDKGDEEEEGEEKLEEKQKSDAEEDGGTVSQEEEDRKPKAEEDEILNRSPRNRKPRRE
# [17] = biological target: Cytochrome c oxidase subunit 6C (UniProt P09669); assay: cross-link between two proteins; cross-linking mass spectrometry
# Cytochrome c oxidase subunit 6C, sequence (P09669 whole entry): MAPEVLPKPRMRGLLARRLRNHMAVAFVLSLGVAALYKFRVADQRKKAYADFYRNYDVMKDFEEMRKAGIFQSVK
# [18] = biological target: Trifunctional enzyme subunit alpha, mitochondrial (UniProt P40939); assay: as above
# Trifunctional enzyme subunit alpha, mitochondrial, sequence (P40939 whole entry): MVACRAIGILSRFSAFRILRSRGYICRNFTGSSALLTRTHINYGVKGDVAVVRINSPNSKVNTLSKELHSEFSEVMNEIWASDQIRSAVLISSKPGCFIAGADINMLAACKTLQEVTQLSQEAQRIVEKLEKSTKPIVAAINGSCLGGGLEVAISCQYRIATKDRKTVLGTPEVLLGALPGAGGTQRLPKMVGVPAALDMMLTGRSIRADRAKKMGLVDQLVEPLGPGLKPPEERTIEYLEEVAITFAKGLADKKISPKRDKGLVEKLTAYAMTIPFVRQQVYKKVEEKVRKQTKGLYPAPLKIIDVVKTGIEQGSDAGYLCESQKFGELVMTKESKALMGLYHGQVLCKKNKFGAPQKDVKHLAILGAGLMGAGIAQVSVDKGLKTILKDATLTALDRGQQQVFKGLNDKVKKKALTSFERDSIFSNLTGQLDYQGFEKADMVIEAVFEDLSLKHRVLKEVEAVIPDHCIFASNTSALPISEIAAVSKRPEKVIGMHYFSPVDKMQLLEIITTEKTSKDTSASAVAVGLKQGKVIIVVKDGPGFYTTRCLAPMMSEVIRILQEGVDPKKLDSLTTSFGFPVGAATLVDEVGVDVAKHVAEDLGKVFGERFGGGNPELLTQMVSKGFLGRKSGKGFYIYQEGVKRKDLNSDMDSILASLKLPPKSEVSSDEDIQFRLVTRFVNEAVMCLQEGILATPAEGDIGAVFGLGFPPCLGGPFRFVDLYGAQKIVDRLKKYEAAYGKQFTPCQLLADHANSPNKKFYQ
# [19] = biological target: Solute carrier family 25 member 3 (UniProt Q00325); assay: co-fractionation; co-fractionation; cross-linking mass spectrometry
# Solute carrier family 25 member 3, sequence (Q00325 whole entry): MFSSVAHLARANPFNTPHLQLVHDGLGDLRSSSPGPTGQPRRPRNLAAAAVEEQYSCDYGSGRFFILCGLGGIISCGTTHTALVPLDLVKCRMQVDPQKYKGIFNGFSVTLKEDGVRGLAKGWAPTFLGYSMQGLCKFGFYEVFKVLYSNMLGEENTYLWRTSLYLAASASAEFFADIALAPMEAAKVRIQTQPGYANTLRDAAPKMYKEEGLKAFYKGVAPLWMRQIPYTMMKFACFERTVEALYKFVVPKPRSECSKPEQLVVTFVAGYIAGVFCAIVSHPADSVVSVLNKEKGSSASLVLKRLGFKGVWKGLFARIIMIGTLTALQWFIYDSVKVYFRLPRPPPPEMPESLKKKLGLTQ
# [20] = biological target: Dolichyl-diphosphooligosaccharide--protein glycosyltransferase subunit STT3B (UniProt Q8TCJ2); assay: cross-linking mass spectrometry
# [21] = biological target: Dolichyl-diphosphooligosaccharide--protein glycosyltransferase subunit 2 (UniProt P04844); assay: co-fractionation; co-fractionation; cross-linking mass spectrometry
# 14-3-3 protein epsilon = 14-3-3 protein epsilon (UniProt P62258); assay: cross-link between two proteins; cross-linking mass spectrometry
# 14-3-3 protein gamma = 14-3-3 protein gamma (UniProt P61981); assay: as above
# [22] = biological target: Large ribosomal subunit protein bL12m (UniProt P52815); assay: cross-linking mass spectrometry
# [23] = biological target: 3-hydroxyacyl-CoA dehydrogenase type-2 (UniProt Q99714); assay: cross-link between two proteins; cross-linking mass spectrometry
# 3-hydroxyacyl-CoA dehydrogenase type-2, sequence (Q99714 whole entry): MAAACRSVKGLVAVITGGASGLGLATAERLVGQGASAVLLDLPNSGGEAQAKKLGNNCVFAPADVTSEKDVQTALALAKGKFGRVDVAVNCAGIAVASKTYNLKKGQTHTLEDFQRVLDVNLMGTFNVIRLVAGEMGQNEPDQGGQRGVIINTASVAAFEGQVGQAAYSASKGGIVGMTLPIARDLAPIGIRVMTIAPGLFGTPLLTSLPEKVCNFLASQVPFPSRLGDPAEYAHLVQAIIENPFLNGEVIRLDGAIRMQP
# [24] = biological target: Complement component 1 Q subcomponent-binding protein, mitochondrial (UniProt Q07021); assay: as above
# Complement component 1 Q subcomponent-binding protein, mitochondrial, sequence (Q07021 whole entry): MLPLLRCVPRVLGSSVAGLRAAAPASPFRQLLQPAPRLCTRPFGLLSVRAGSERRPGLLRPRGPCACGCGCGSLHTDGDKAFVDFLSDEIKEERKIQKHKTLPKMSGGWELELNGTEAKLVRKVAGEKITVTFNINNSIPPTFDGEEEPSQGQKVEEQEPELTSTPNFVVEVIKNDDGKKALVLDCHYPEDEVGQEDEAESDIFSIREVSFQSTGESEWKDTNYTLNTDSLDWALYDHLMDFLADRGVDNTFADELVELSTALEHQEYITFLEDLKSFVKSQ
# [25] = biological target: Methylcrotonoyl-CoA carboxylase beta chain, mitochondrial (UniProt Q9HCC0); assay: as above
# [26] = biological target: Mitochondrial 10-formyltetrahydrofolate dehydrogenase (UniProt Q3SY69); assay: as above
# [27] = biological target: Polyribonucleotide nucleotidyltransferase 1, mitochondrial (UniProt Q8TCS8); assay: as above
# [28] = biological target: Pyrroline-5-carboxylate reductase 2 (UniProt Q96C36); assay: as above
# Pyrroline-5-carboxylate reductase 2, sequence (Q96C36 whole entry): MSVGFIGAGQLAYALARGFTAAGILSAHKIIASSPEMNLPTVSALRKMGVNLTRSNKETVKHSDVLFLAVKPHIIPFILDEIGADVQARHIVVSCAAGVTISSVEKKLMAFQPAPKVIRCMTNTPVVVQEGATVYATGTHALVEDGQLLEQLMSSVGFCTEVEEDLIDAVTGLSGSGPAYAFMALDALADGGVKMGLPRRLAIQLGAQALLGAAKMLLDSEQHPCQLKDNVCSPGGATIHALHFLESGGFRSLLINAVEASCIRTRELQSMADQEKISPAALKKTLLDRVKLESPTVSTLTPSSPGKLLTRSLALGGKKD
# [29] = biological target: Spectrin alpha chain, non-erythrocytic 1 (UniProt Q13813); assay: as above
# [30] = biological target: Large ribosomal subunit protein bL12m (UniProt P52815); assay: cross-link between two proteins; affinity purification or IP with mass spectrometry; cross-linking mass spectrometry
# [31] = biological target: AP-1 complex subunit mu-1 (UniProt Q9BXS5); assay: co-fractionation; cross-linking mass spectrometry
# [32] = biological target: Ras-related protein Rab-1B (UniProt Q9H0U4); assay: cross-link between two proteins; co-fractionation; cross-linking mass spectrometry
# Ras-related protein Rab-1B, sequence (Q9H0U4 whole entry): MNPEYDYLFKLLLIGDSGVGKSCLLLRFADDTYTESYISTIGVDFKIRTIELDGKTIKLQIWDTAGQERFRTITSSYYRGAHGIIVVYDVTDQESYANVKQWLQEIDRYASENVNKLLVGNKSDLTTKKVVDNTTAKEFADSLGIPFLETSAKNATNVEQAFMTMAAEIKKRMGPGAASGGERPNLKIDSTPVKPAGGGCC
# Syntaxin-8 = Syntaxin-8 (UniProt Q9UNK0); assay: cross-link between two proteins; affinity purification or IP with mass spectrometry; cross-linking mass spectrometry
# Mitochondrial import inner membrane translocase subunit Tim29, sequence (Q9BSF4 whole entry): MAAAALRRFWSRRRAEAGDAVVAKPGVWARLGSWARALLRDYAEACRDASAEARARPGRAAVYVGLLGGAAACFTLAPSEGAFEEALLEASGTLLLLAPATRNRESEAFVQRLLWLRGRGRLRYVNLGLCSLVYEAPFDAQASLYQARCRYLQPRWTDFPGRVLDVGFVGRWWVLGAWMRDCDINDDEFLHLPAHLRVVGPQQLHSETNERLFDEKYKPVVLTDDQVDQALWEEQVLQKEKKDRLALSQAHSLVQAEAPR
substance,measurement,setting,value
"Myristoylated alanine-rich C-kinase substrate, P29966",listed as a hit,[1],yes
"Mitochondrial import inner membrane translocase subunit Tim10, P62072",listed as a hit,[2],yes
"ER membrane protein complex subunit 1, Q8N766",listed as a hit,[3],yes
same,listed as a hit,[4],yes
"Aspartate aminotransferase, mitochondrial, P00505",listed as a hit,[5],yes
same,listed as a hit,[6],yes
same,listed as a hit,[7],yes
same,listed as a hit,[8],yes
"Citrate synthase, mitochondrial, O75390",listed as a hit,[9],yes
same,listed as a hit,[7],yes
same,listed as a hit,[10],yes
"Cytochrome c oxidase assembly factor 7, Q96BR5",listed as a hit,[11],yes
same,listed as a hit,[12],yes
same,listed as a hit,[13],yes
same,listed as a hit,[14],yes
same,listed as a hit,[15],yes
same,listed as a hit,[16],yes
"Dolichol-phosphate mannosyltransferase subunit 1, O60762",listed as a hit,Calnexin,yes
"ADP/ATP translocase 2, P05141",listed as a hit,[17],yes
same,listed as a hit,[7],yes
same,listed as a hit,[18],yes
same,listed as a hit,[19],yes
"Dolichyl-diphosphooligosaccharide--protein glycosyltransferase subunit 1, P04843",listed as a hit,[20],yes
same,listed as a hit,[21],yes
same,listed as a hit,Calnexin,yes
"14-3-3 protein theta, P27348",listed as a hit,14-3-3 protein epsilon,yes
same,listed as a hit,14-3-3 protein gamma,yes
"Stress-70 protein, mitochondrial, P38646",listed as a hit,[22],yes
same,listed as a hit,[5],yes
same,listed as a hit,[23],yes
same,listed as a hit,[24],yes
same,listed as a hit,[7],yes
same,listed as a hit,[25],yes
same,listed as a hit,[26],yes
same,listed as a hit,[27],yes
same,listed as a hit,[28],yes
same,listed as a hit,[29],yes
"Tetratricopeptide repeat protein 19, mitochondrial, Q6DKK2",listed as a hit,[1],yes
"Heterogeneous nuclear ribonucleoproteins C1/C2, P07910",listed as a hit,[30],yes
"AP-1 complex subunit beta-1, Q10567",listed as a hit,[31],yes
"Dynamin-like GTPase OPA1, mitochondrial, O60313",listed as a hit,[1],yes
"Ras-related protein Rab-1A, P62820",listed as a hit,[32],yes
"Flotillin-1, O75955",listed as a hit,Syntaxin-8,yes
